Test results taken from PubChem BioAssay.
Activity calls are given as the source filed them. Unless noted, the rule behind the calls is not given here.

Key:
[1] = system: XIP peptide (Xip251-270) binding; experiment: small-molecule binders of XIP peptide, primary screen, biochemical, small-molecule microarray, fluorescence 635/667 nm, 0.1 µg/mL protein (AID 1182); conditions: fluorescent protein binding, 635 nm, higher = more signal, called active from +8 up or from −8 down
[2] = system: XIP peptide (Xip251-270); experiment: small-molecule binders of XIP peptide, primary screen, biochemical, small-molecule microarray, fluorescence 635/667 nm, 0.5 µg/mL protein (AID 1183); conditions: small-molecule microarray binding, fluorescence 635 nm; higher = more signal
[3] = Plasmodium falciparum growth inhibition, primary screen, strain 3D7, DAPI fluorescence, 100 nL (AID 1184);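 note: parasites grown inside human red blood cells in medium with human serum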; conditions: P. falciparum 3D7 growth, 3 d, higher = more signal
[4] = target: Homeobox protein Hox-A13 (Mus musculus) (UniProt Q62424); experiment: inhibitors of HoxA13-DNA binding, primary screen, biochemical, fluorescence polarization, labeled oligonucleotide (AID 1185); conditions: 15 min, higher = more signal, called active from +8 up or from −8 down
[5] = inhibitors of hydroxyurea-induced Chk1 phosphorylation, primary screen, imaging, HeLa, phospho-Chk1 antibody, percent positive cells (AID 1186); conditions: hydroxyurea-induced phospho-Chk1 immunofluorescence imaging, higher = more signal
[6] = inhibitors of hydroxyurea-induced Chk1 phosphorylation, primary screen, imaging, HeLa, phospho-Chk1 nuclear intensity (AID 1187); conditions: hydroxyurea-induced phospho-Chk1 immunofluorescence imaging, higher = more signal

Homeobox protein Hox-A13 (Mus musculus), sequence (Q62424 whole entry, looked up): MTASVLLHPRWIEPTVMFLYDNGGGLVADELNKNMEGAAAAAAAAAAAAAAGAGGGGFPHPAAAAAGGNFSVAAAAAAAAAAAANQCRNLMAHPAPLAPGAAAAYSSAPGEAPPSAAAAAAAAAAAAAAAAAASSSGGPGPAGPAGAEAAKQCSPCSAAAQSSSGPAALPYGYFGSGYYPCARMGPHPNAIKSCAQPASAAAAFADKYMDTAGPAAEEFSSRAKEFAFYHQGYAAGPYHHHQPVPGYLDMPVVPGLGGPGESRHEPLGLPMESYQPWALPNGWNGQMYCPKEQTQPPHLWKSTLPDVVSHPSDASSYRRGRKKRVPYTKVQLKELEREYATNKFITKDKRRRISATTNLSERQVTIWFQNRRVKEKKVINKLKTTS

Structure (SMILES)	composite z-score [1]	composite z-score [2]	z-score [3]	z-score [4]	z-score [5]	z-score [6]
COc1ccc(C(O)C2C=CC3C(=O)N(c4ccccc4)C(=O)C3N2Nc2ccc(C(C)C)cc2)c2ccccc12 (stereo not given)	0.886 (inactive)	0.802	-0.247	-0.93 (inactive)	0.417 (inactive)	0.0807 (inactive)
CN1C(=O)C2C(C1=O)C1C=C(CCCO)C2C(c2cccs2)N1Cc1cc2c(cc1Br)OCO2 (stereo not given)	0.0841 (inactive)	0.757	-0.654	-8.9 (active)	0.214 (inactive)	0.228 (inactive)
Cc1cccc([C@H]2C[C@H]3C(I)=C[C@@H]2C(=O)[C@]32CO2)c1	0.162 (inactive)	-0.452	1.22	-1.53 (inactive)	-0.33 (inactive)	-0.466 (inactive)
COc1cc(NN2C(C(O)c3ccccc3)C=CC3C(=O)N(C)C(=O)C32)cc(OC)c1OC (stereo not given)	0.561 (inactive)	0.346	-0.312	-3.23 (inactive)	-0.36 (inactive)	-0.516 (inactive)
CCc1cccc(NC(=O)O[C@H]2[C@H](OC(=O)Nc3ccccc3)[C@H](OC(=O)Nc3ccccc3)[C@@H](OC)O[C@@H]2CO)c1	1.54 (inactive)	0.829	-1.49	-5.74 (inactive)	0.156 (inactive)	0.628 (inactive)
COC(=O)C1N=C(c2ccc(OCCCO)cc2)N(c2ccccc2)O1 (stereo not given)	2.4 (inactive)	0.864	0.704	-3.85 (inactive)	-0.729 (inactive)	-0.63 (inactive)
O=C1OCCC=C[C@H]2OC34C=CCN(c5ccc(Cl)cc5)C(=O)[C@H]3N(CCCCCCO)C(=O)[C@@H]4C12 (stereo not given in full)	0.43 (inactive)	-0.619	-0.278	-5.62 (inactive)	-0.301 (inactive)	0.116 (inactive)
CCCNC(=O)[C@@]1(Sc2ccc(C)cc2)CC(=O)N(C2CCCCC2)[C@@H]1c1ccc(CO)cc1I	0.398 (inactive)	0.372	-0.688	-4.72 (inactive)	0.493 (inactive)	0.252 (inactive)
C=CCN1C(=O)[C@]2(O[C@H](CCO)[C@@H]([Si](C)(C)c3ccc(OC)cc3)[C@@H]2C)c2cc(NC(=O)c3ccc(OC)cc3)ccc21	-0.129 (inactive)	0.456	-2.64	-5.32 (inactive)	-0.97 (inactive)	-0.881 (inactive)
COc1ccc([Si](C)(C)[C@@H]2[C@@H](CCn3cc([C@H](O)c4ccccc4)nn3)O[C@]3(C(=O)N(c4ccccc4)c4ccccc43)[C@H]2C)cc1	-0.17 (inactive)	0.559	-1.73	-3.01 (inactive)	-0.431 (inactive)	-0.361 (inactive)
CC(=O)NCCCC[C@@H]1NC(=O)[C@@H]2C[C@H](C(=O)NCCCCCCN)[C@H](c3cccc(OCCO)c3)N2C1=O	1.15 (inactive)	0.635	1.42	-3.35 (inactive)	0.391 (inactive)	0.388 (inactive)
C=CCC(OC(C)=O)[C@@H]1[C@@H](N(Cc2ccc(-c3cccc(C(F)(F)F)c3)o2)C(=O)c2cccc3ccccc23)c2cc(OCCCO)ccc2N1C(=O)Cc1ccc(OC)cc1 (stereo not given in full)	0.309 (inactive)	0.456	-2.43	-1.92 (inactive)	-0.48 (inactive)	0.0284 (inactive)
C=CCN1C(=O)[C@@]2(O[C@@H](CCO)[C@H]([Si](C)(C)c3ccc(OC)cc3)[C@H]2C)c2cc(N3CCOC3=O)ccc21	0.341 (inactive)	0.68	-2.39	-5.97 (inactive)	-0.0674 (inactive)	0.0448 (inactive)
COC(=O)[C@@]1(Cc2ccc(OC)cc2)[C@H]2c3cc(C(=O)N4CCCC4)n(Cc4ccc(OC(F)(F)F)cc4)c3C[C@H]2CN1C(=O)c1ccccc1	0.931 (inactive)	0.702	-1.29	-2.94 (inactive)	0.168 (inactive)	0.569 (inactive)
CC(C)=CCCC(C)=CC(O)C1C=CC2C(=O)N(c3ccccc3)C(=O)C2N1Nc1ccccc1F (stereo not given)	0.0917 (inactive)	0.546	0.203	-3.38 (inactive)	0.0156 (inactive)	0.0908 (inactive)
O=C1C2C=CC(C(O)c3ccc4c(c3)OCO4)N(Nc3ccccc3)C2C(=O)N1c1ccccc1 (stereo not given)	0.395 (inactive)	0.795	-0.214	-1.49 (inactive)	0.104 (inactive)	0.614 (inactive)
Cc1ccc(F)cc1S(=O)(=O)N[C@@H]1CCN(Cc2cccc3[nH]ccc23)C1	-0.605 (inactive)	0.578	-0.797	-3.62 (inactive)	-0.561 (inactive)	-0.948 (inactive)
COCC(=C=CC[C@@H](O)c1ccc(OCCO)cc1)CCO	0.474 (inactive)	0.429	-1.46	-3.22 (inactive)	-0.321 (inactive)	0.301 (inactive)

Structure (SMILES)	composite z-score [1]	composite z-score [2]	z-score [3]	z-score [4]	z-score [5]	z-score [6]
C=C(/C(=C/C[C@H](OC(=O)c1ccncc1)c1cccc(OCCO)c1)c1cnc2ccccc2c1)C(C)C	0.0082 (inactive)	0.67	-1.42	-5.01 (inactive)	0.654 (inactive)	0.212 (inactive)
CCOC(=O)C[C@H]1[C@H](OC(=O)c2cc3ccccc3oc2=O)[C@@H](NC(=O)c2ccc3ccccc3c2)c2cc(OCCCO)ccc2N1C(=O)Cc1ccc(OC)cc1	0.515 (inactive)	0.335	-0.791	-2.96 (inactive)	0.204 (inactive)	-0.322 (inactive)
COc1cc(NN2C(C(O)c3cc(OC)c(OC)c(OC)c3)C=CC3C(=O)N(c4ccccc4)C(=O)C32)cc(OC)c1OC (stereo not given)	0.692 (inactive)	0.552	-0.732	-4.86 (inactive)	1.06 (inactive)	0.889 (inactive)
CN1C(=O)[C@@H]2[C@@H](CC(COc3ccccc3)=C([C@H](O)CCc3ccccc3)[C@@H]2CO)C1=O	-0.221 (inactive)	0.365	-0.0804	-6.39 (inactive)	-1.25 (inactive)	-1.34 (inactive)
Cc1ccc([C@H]2C(C(=O)O)=C[C@@H](C(C)(C)C)N2S(=O)(=O)c2ccc(C)cc2)cc1	0.629 (inactive)	0.854	1.64	-4.73 (inactive)	0.695 (inactive)	0.255 (inactive)
C=C[C@@H](OC)[C@H](OC(=O)Nc1ccc(OC)cc1)c1ccc(OC)c(O)c1	2.2 (inactive)	0.462	1.46	-2.54 (inactive)	1.11 (inactive)	1.39 (inactive)
COc1ccc([Si](C)(C)[C@H]2[C@H](CCO)O[C@@]3(C(=O)N(Cc4ccc(N5C(=O)c6ccccc6Oc6ccccc65)cc4)c4ccccc43)[C@@H]2C)cc1	-0.136 (inactive)	0.0004	-1.67	-1.05 (inactive)	-0.557 (inactive)	-0.583 (inactive)
O=C1C[C@@](C(=O)NCc2ccccc2)(c2ccc([N+](=O)[O-])cc2)[C@@H](c2ccc(CO)cc2I)N1CC12CC3CC(CC(C3)C1)C2	0.239 (inactive)	0.692	-1.48	-2.19 (inactive)	-0.114 (inactive)	-0.147 (inactive)
C=C(/C(=C/C[C@@H](OC(C)=O)c1ccc(OCCO)cc1)c1cc(C(=O)OC)ccc1OC)C(C)C	0.96 (inactive)	0.819	-3	-4.3 (inactive)	0.38 (inactive)	0.578 (inactive)
CN(C)C(=O)[C@@]1(Cc2ccccc2N=[N+]=[N-])N=C(c2ccc(OCCCO)cc2)O[C@H]1c1ccccc1	1.47 (inactive)	0.821	-2.19	-4.9 (inactive)	-0.279 (inactive)	-0.303 (inactive)
CCCCC(=O)N(CCN1CCOCC1)[C@@H]1CC(C(=O)NCCO)=C[C@H](Oc2c(I)cc(CO)cc2OC)[C@H]1O	0.763 (inactive)	0.918	-0.0342	-4.26 (inactive)	-0.686 (inactive)	-0.31 (inactive)
Cc1ccc(S[C@]2(C(=O)NC(C)C)CC(=O)N(Cc3ccccc3Cl)[C@@H]2c2ccc(CO)cc2)cc1	0.73 (inactive)	-0.11	-1.49	-3.73 (inactive)	-0.0383 (inactive)	-0.0912 (inactive)
[N-]=[N+]=NCc1ccccc1[C@@H]1OC(c2ccc(OCCCO)cc2)=N[C@]1(Cc1ccccc1)C(=O)NCCN1CCOCC1	-0.256 (inactive)	0.77	-2.2	-1.66 (inactive)	-0.294 (inactive)	-0.108 (inactive)
COCCCNC(=O)[C@@]1(Sc2ccc(C)cc2)CC(=O)N(C(C)C)[C@@H]1c1ccc(CO)cc1I	0.287 (inactive)	0.609	-1.63	-4.13 (inactive)	0.121 (inactive)	0.579 (inactive)
CCOC(=O)C1=CCC(c2ccco2)N(S(=O)(=O)c2ccc(C)cc2)C1 (stereo not given)	0.397 (inactive)	0.704	-0.0601	-4.57 (inactive)	-0.641 (inactive)	-0.942 (inactive)
O=C1C[C@@](C(=O)NCC(F)(F)F)(c2ccc([N+](=O)[O-])cc2)[C@@H](c2ccc(CO)cc2)N1CC12CC3CC(CC(C3)C1)C2	1.13 (inactive)	0.709	-1.43	-4.42 (inactive)	-0.123 (inactive)	-0.661 (inactive)
CN(C)C(=O)[C@@]1(CCC(=O)OC(C)(C)C)N=C(c2ccc(OCCCO)cc2)O[C@H]1c1ccccc1CN=[N+]=[N-]	1.14 (inactive)	0.316	-2.32	-5.91 (inactive)	0.234 (inactive)	0.422 (inactive)
